# The campaign covered roughly 330,000 compounds. About 5,800 (1.8%) were called active. Only a selection was taken, and actives are over-represented in it overall. Values without a mark were called inactive.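 The calls were made as follows: active = inhibition above about 50% at the single tested dose (limit read from the data); inactive = the rest.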
# Molecular target: Sentrin-specific protease 6 (Homo sapiens) (UniProt Q9GZR1)
# Assay: inhibition of human SENP6 catalytic domain – biochemical, luminescence, uHTS, primary screen (AID 2599);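 also: plate controls were DMSO wells with enzyme for no effect and DMSO wells lacking enzyme for full effect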
# Settings: Recombinant SENP6 catalytic domain, aminoluciferin luminescence; at 10 µM; stronger effect = higher value
# Chain of Sentrin-specific protease 6 (Homo sapiens) (Q9GZR1 628-1112 limits assumed): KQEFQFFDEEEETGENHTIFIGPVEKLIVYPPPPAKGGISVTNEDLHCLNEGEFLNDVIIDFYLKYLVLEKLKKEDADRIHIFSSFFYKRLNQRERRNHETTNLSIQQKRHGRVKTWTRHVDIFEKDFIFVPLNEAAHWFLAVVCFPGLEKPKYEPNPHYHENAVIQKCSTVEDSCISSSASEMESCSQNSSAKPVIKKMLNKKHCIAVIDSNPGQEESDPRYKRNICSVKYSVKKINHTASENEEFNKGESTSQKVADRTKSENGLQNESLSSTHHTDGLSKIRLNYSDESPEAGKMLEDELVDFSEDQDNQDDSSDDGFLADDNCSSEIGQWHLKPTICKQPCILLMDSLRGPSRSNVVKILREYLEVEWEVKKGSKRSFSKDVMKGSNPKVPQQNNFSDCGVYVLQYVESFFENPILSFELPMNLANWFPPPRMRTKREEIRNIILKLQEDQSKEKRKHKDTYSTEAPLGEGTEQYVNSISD
row,Compound,inhibition
1,O=C(/C=C/Sc1ncn[nH]1)c1ccc(Cl)cc1,-14.2%
2,O=C(O)/C=C/C(=O)NNc1ccc([N+](=O)[O-])cc1,82.9% (active)
3,O=C(NNS(=O)(=O)c1ccc(F)cc1)C1CCCCC1,-3.19%
4,Cc1ccc(/C=C(\C#N)C(=O)Nc2cccc3ncccc23)o1,-57.2%
5,CSc1ccccc1-c1nnc(-c2ccc(Cl)cc2)o1,26.3%
6,CN1C(=O)/C(=C\c2cc(Br)cs2)c2ccccc21,66.3% (active)
7,Fc1ccc(COc2ccc(-c3nnco3)cc2)cc1,61.6% (active)
8,Cc1cccc(NC(=O)CSCC(=O)Nc2nnc(C3CC3)s2)c1,-3.73%
9,COc1ccc(C(C)=O)cc1COC(=O)Cn1cnc2ccccc2c1=O,-0.874%
10,COc1ccccc1/C=N/Nc1nc(C)c(C(C)=O)s1,-28%
11,O=C(Nn1cnc2ccccc2c1=O)c1ccccc1,-4.91%
12,Cc1csc(OCC(=O)Nc2ccc(C)c(C)c2)n1,-7.65%
13,O=C(CC1C(=O)NCCN1C(=O)c1ccc([N+](=O)[O-])cc1)Nc1cccc(Cl)c1 (stereo unspecified),-13.3%
14,COc1ccc(S(=O)(=O)N2CCOCC2)cc1NC(=O)Cc1c(F)cccc1Cl,2.93%
15,Cc1ccc(NC(=O)C(=O)NCC2CCN(C(=O)c3cccc([N+](=O)[O-])c3)CC2)cc1,0.692%
16,COC(=O)C1=C(C)N(Cc2ccccc2)C(=NCCCOC(C)C)N[C@H]1c1ccccc1,-15.2%
17,CN(C)c1cc(-c2ccc(F)cc2)oc(=O)c1Cl,-8.53%
18,O=C(NNS(=O)(=O)c1ccccc1C(F)(F)F)c1cc2ncc(C(F)(F)F)cc2s1,4.2%
19,CC(NC(=O)c1cccc(S(=O)(=O)N2CCc3ccccc3C2)c1)c1ccco1 (stereo unspecified),-17.8%
20,O=C(Nc1ccccc1C(=O)O)c1cc(S(=O)(=O)N2CCCCC2)cs1,15.3%
21,O=C(Nc1ccc(N2CCOCC2)cc1)c1ccc2c(c1)OCO2,25.4%

row,Compound,inhibition
1,O=C(Nc1ccccc1)O/N=C1/CCCc2occc21,-12.8%
2,Cc1ccc(O)c(NC(=O)c2cc(-c3ccco3)on2)c1,62.9% (active)
3,CCOC(=O)C(NC(C)=O)C(=O)Nc1ccc(OC)cc1 (stereo unspecified),4.26%
4,CC(C)CC(=O)N/C(N)=N/c1nc2ccccc2s1,29.7%
5,COC1=C(N2CCOCC2)C(=O)c2ccccc2C1=O,44.9%
6,CCN(CC)CCn1c(/N=C/c2cc(Br)ccc2O)nc2ccccc21,5.27%
7,Cc1oc2cc(Br)c(O)c(Br)c2c1C(=O)c1ccccc1,-11.8%
8,COc1ccc(C(=O)Nc2ccc3nc(N4CCCCC4)cc(C)c3c2)cc1OC,-7.43%
9,COC(=O)c1c(NC(=O)c2ccccc2F)sc2c1C(C(=O)OC)CC2 (stereo unspecified),-5.07%
10,Cc1ccc(-c2ccnc3nc(Sc4ncc(C(F)(F)F)cc4Cl)nn23)cc1,3.77%
11,O=C(CCC(=O)OCC(F)(F)C(F)F)NCc1ccccc1,-6.23%
12,O=C(Cc1ccsc1)N1CCN(S(=O)(=O)c2cc(C(F)(F)F)cc(C(F)(F)F)c2)CC1,-12.7%
13,N/C(=N\OC(=O)c1ccc([N+](=O)[O-])cc1)c1ccccn1,93.3% (active)
14,O=C(/C=C/c1ccco1)NC(=S)Nc1ccccc1Br,6.12%
15,C/C(=N\Nc1ncc(Cl)cc1Cl)c1cccs1,6.67%
16,Nc1ccc(-c2nnc(-c3ccc(-c4ccccc4)cc3)o2)cc1,53.4% (active)
17,CCCCCc1ccc(-c2ccc(C(=O)O)cc2)nc1,95.9% (active)
18,CCOc1ccccc1NC(=O)Cn1nnc(C(=O)NCc2cccs2)c1N,10.8%
19,COc1ccc(C(=O)Nc2cccc(S(C)(=O)=O)c2)cc1,-10.8%
20,COc1cc(/C=N/NC(=O)CCc2n[nH]c(=O)[nH]c2=O)ccc1O,-10.3%
21,COc1ccc(C(=O)O/N=C(\N)c2ccccn2)cc1[N+](=O)[O-],13%

row,Compound,inhibition
1,Cc1nnc(Nc2ccccc2F)s1,8.06%
2,COc1ccc(OC)c(S(=O)(=O)N2CCCC(C(=O)NCCc3ccccc3)C2)c1 (stereo unspecified),-9.45%
3,Cc1ccc2nc(-c3ccc(Br)cc3)cn2c1,89.9% (active)
4,O=C(Oc1ccc(Br)cc1C(=S)N1CCOCC1)c1cccc([N+](=O)[O-])c1,-3.34%
5,CC/C(=N\NC(=O)c1ccccc1Cl)c1ccc(Br)s1,3.9%
6,COc1cccc(C(=O)Nc2nnc(S(=O)(=O)N3CCCCC3)s2)c1,0.355%
7,Nn1c(Cc2cccc3ccccc23)nnc1SCC(=O)N1CC(=O)Nc2ccccc21,-14.3%
8,Cc1cnc(NC(=O)C2CCCC2)s1,8.65%
9,COc1cc2c3c(c1)/C(=C1/SC(=S)NC1=O)C(=O)N3C(C)(C)C=C2C,24.2%
10,N#Cc1ccc(C2N=C(c3ccccc3)NO2)cc1 (stereo unspecified),53% (active)
11,CN(C(=O)c1cc2c(=O)n3ccccc3nc2s1)C1CCCCC1,-20.3%
12,O=C(O)c1c(NC(=O)N2CCCC2)sc2c1CCCC2,9.21%
13,CN(CC(=O)Nc1ccc(Cl)cc1)C(=O)c1ccc(COc2ccccc2)cc1,18.3%
14,CCOc1ccc(C(=O)Nc2cccc(SC)c2)cc1,91.4% (active)
15,Cc1cccc(C(=O)OCC(=O)NCC(C)C)c1O,9.44%
16,CC(C)Cc1cc(C(=O)Nc2cc(Br)ccc2O)no1,58.1% (active)
17,C=CCn1c(C)cc(C2=NNC(=NCC)SC2)c1C,92.9% (active)
18,COc1cccc(-c2nnc(SCCOc3ccc4c(C)cc(=O)oc4c3)o2)c1,-18.6%
19,CCn1c(SCC(=O)Nc2ccc(Br)cc2)nc2sc3c(c2c1=O)CCN(C)C3,12.7%
